Results filed as inconclusive are left out. Active and inactive are the calls of the source. Calls follow the shape of the dose curve; as a rule, active = well fitted curve in the direction sought with a large enough effect; inconclusive = small, poorly fitted or top-dose-only effect, or another doubt; inactive = no such curve, though single readings can be large; an effect the other way counts as inactive or inconclusive.
Key:
[1] = qHTS assay for measurement of the activity of small molecule inhibitors on Zika virus induced Caspase-3 activity in human iPSC derived neural progenitor cells (hNPCs) (AID 1224857); also: nearly all actives have a fitted effect of over 65% in size
In short: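 Quantitative HTS format: human iPSC neural progenitors, 1 h compound pretreatment, ZIKV 2 FFU/cell for 6 h at 37 C. Percent inhibition derived from luminescent caspase-3/7 signal between uninfected and infected controls.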

[2] = qHTS assay for measurement of the activity of small molecule inhibitors on Zika virus induced Caspase-3 activity in human astrocytoma cells (AID 1224859)
In short: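 Readout is luminescence from Caspase-Glo 3/7 added after a 6 h ZIKV infection (2 FFU/cell) of compound-pretreated (1 h) SNB-19 cells; data expressed as % inhibition versus uninfected and infected wells.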

[3] = qHTS assay to identify small molecule inhibitors of chordoma cells - UCH-1 (AID 1259355); also: nearly all actives have a fitted effect of over 55% in size
In short: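 Luminescent ATP read-out (CellTiter-Glo, 30min at room temperature) measured viability of UCH-1 cells exposed for 48hr to test drugs at 15 concentrations, co-dosed with a five-agent combination of auranofin, camptothecin, doxorubicin, rubitecan and topotecan.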

[4] = qHTS assay to identify small molecule inhibitors of chordoma cells - UCH-2 (AID 1259356); also: series mostly up to about 46 µM
[5] = P-glycoprotein substrates identified in KB-8-5-11 adenocarcinoma cell line, qHTS therapeutic library screen (AID 1346987); conditions: outcome: dose series up to 44.5 µM; also: series mostly up to about 44 µM; nearly all actives have a fitted effect of over 65% in size
In short: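 Steps: plate 500 KB-8-5-11 cells/well in DMEM + 10% FCS (colchicine removed); pin compounds in dose-response; incubate 72 h, 37 degree C, 5% CO2; add CellTiter-Glo, 5 min; read luminescence.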

[6] = NS1 protein of Zika virus - qHTS assay to identify small molecule inhibitors in human HEK 293 cells (AID 1347053); also: series mostly up to about 46 µM; nearly all actives have a fitted effect of over 55% in size
In short: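 HEK 293; 20 h pre-culture, 37 C/5% CO2; cpd 1 h pre-infection; ZIKV MR766, MOI = 0.5, 24 h, 37 C; TR-FRET NS1 readout (two anti-NS1 Abs); norm. to no-virus vs infected.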

[7] = qHTS of pediatric cancer cell lines to identify multiple opportunities for drug repurposing: Primary screen for TC32 cells (AID 1347089); also: nearly all actives have a fitted effect of over 60% in size
In short: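 Measured quantity: luminescence from CellTiter-Glo, reflecting metabolically active TC32 cells following 48 h of compound. Curves came straight from multi-point titrations, with 8 or 11 points in primary and 11 in confirmatory screening.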

[8] = qHTS of pediatric cancer cell lines to identify multiple opportunities for drug repurposing: Primary screen for DAOY cells (AID 1347090); also: series mostly up to about 46 µM; nearly all actives have a fitted effect of over 55% in size
In short: (§1)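 Eight- or eleven-point concentration series, 48 h treatment at 37 degrees C in growth media; readout CellTiter-Glo luminescence. Potency and efficacy were taken from the concentration-response curves.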

[9] = qHTS of pediatric cancer cell lines to identify multiple opportunities for drug repurposing: Primary screen for SJ-GBM2 cells (AID 1347091)
In short: as §1

[10] = qHTS of pediatric cancer cell lines to identify multiple opportunities for drug repurposing: Primary screen for A673 cells (AID 1347092); also: nearly all actives have a fitted effect of over 45% in size
In short: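 Cells are plated, rested 5 h, dosed by pintool, incubated 48 h, then lysed with CellTiter-Glo and read by luminescence. DMSO is the neutral control; bortezomib at 2.3 uM final is the positive control.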

[11] = qHTS of pediatric cancer cell lines to identify multiple opportunities for drug repurposing: Primary screen for BT-37 cells (AID 1347094); also: series mostly up to about 57 µM
In short: (§2)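 CRCs from 8- or 11-point titrations (lowest final 0.59 nM NPC, 0.78 nM MIPE). Cell viability: CellTiter-Glo after 48 h incubation, 15 min room-temperature development, luminescence imaging.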

[12] = qHTS of pediatric cancer cell lines to identify multiple opportunities for drug repurposing: Primary screen for NB-EBc1 cells (AID 1347095)
In short: as §2

[13] = qHTS of pediatric cancer cell lines to identify multiple opportunities for drug repurposing: Primary screen for U-2 OS cells (AID 1347096); also: nearly all actives have a fitted effect of over 50% in size
In short: (§3)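 Cells (500-1,000/well) in growth media were settled 5 h at 37 degrees C, then given compounds for 48 h. Viability was read as CellTiter-Glo luminescence. Primary runs used MIPE at 11 points (0.78 nM-46 µM) and NPC at 8 points (0.59 nM-46 µM); follow-ups used 11 points.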

[14] = qHTS of pediatric cancer cell lines to identify multiple opportunities for drug repurposing: Primary screen for Saos-2 cells (AID 1347097); also: nearly all actives have a fitted effect of over 40% in size
In short: as §2

[15] = qHTS of pediatric cancer cell lines to identify multiple opportunities for drug repurposing: Primary screen for SK-N-SH cells (AID 1347098);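 also: DMSO served as neutral control and bortezomib at 2.3 µM as positive control; nearly all actives have a fitted effect of over 65% in size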
In short: (§4)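 Cells (500-1,000/well) rested 5 h, then received compounds for 48 h; metabolically active cells were measured by CellTiter-Glo luminescence. Final concentrations spanned up to 46 µM (MIPE, 11-point) or 0.59 nM-46 µM (NPC, 8-point) in primary screens, 11-point in follow-ups.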

[16] = qHTS of pediatric cancer cell lines to identify multiple opportunities for drug repurposing: Primary screen for NB1643 cells (AID 1347099); also: nearly all actives have a fitted effect of over 50% in size
In short: as §2

[17] = qHTS of pediatric cancer cell lines to identify multiple opportunities for drug repurposing: Primary screen for LAN-5 cells (AID 1347100)
In short: as §3

[18] = qHTS of pediatric cancer cell lines to identify multiple opportunities for drug repurposing: Primary screen for BT-12 cells (AID 1347101); also: nearly all actives have a fitted effect of over 25% in size
In short: as §4

[19] = qHTS of pediatric cancer cell lines to identify multiple opportunities for drug repurposing: Primary screen for SK-N-MC cells (AID 1347093); also: series mostly up to about 46 µM
In short: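 Metabolically active cells were quantified by ATP-dependent luminescence (CellTiter-Glo, 15 min at room temperature) following 48 h treatment. Cells had been plated at 500-1,000 per well and settled for 5 h beforehand.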

Measured: Potency

COc1ccc(NS(=O)(=O)c2ccc(N)cc2)nn1
inactive: [1] | [2] | [3] | [4] | [5] | [6] | [7] | [8] | [9] | [10] | [11] | [12] | [13] | [14] | [15] | [16] | [17] | [18]

CC(C)=CCC/C(C)=C/CO
inactive: [1] | [2] | [3] | [4] | [5] | [6] | [7] | [8] | [9] | [10] | [11] | [12] | [13] | [14] | [15] | [16] | [17] | [18]

CCS(=O)(=O)CCn1c([N+](=O)[O-])cnc1C
inactive: [1] | [2] | [3] | [4] | [5] | [6] | [7] | [8] | [9] | [10] | [11] | [12] | [13] | [14] | [15] | [16] | [17]

O=C1CC[C@@H](C(=O)O)N1
inactive: [1] | [2] | [3] | [4] | [5] | [6] | [7] | [8] | [9] | [10] | [19] | [11] | [12] | [13] | [16] | [17] | [18]

O=C(O)c1cc(=O)c2ccccc2o1
inactive: [1] | [2] | [3] | [4] | [5] | [6] | [7] | [8] | [9] | [19] | [11] | [12] | [13] | [14] | [15] | [16] | [17] | [18]

CN[C@@H]1[C@@H](O)[C@@H](O[C@@H]2[C@H](O)[C@H](O[C@H]3OC(CN)=CC[C@H]3N)[C@@H](N)C[C@H]2N)OCC1(C)O (stereo partly specified)
inactive: [1] | [2] | [3] | [4] | [5] | [6] | [7] | [8] | [9] | [10] | [19] | [11] | [12] | [13] | [15] | [16] | [17] | [18]

NC(=O)c1ccc([N+](=O)[O-])cc1Cl
inactive: [1] | [2] | [3] | [4] | [5] | [6] | [7] | [8] | [9] | [10] | [11] | [12] | [13] | [14] | [16] | [17] | [18]

O=C(O)/C=C/c1ccc(Cn2ccnc2)cc1
inactive: [1] | [2] | [3] | [4] | [5] | [6] | [7] | [8] | [9] | [10] | [11] | [12] | [13] | [14] | [16] | [17] | [18]

Nc1ccc(C(=O)Oc2ccccc2)c(O)c1
inactive: [1] | [2] | [3] | [4] | [5] | [6] | [7] | [8] | [9] | [10] | [19] | [11] | [12] | [13] | [16] | [17] | [18]

O=C(Cn1ccnc1[N+](=O)[O-])NCCO
inactive: [1] | [2] | [3] | [4] | [5] | [6] | [7] | [8] | [9] | [10] | [11] | [12] | [13] | [14] | [15] | [16] | [17] | [18]

CC1(C)S[C@@H]2[C@H](NC(=O)C(C(=O)O)c3ccccc3)C(=O)N2[C@H]1C(=O)O (stereo partly specified)
inactive: [1] | [2] | [3] | [4] | [5] | [6] | [7] | [8] | [9] | [10] | [19] | [11] | [12] | [13] | [16] | [17] | [18]

NCc1ccc(S(N)(=O)=O)cc1
inactive: [1] | [2] | [3] | [4] | [5] | [6] | [7] | [8] | [9] | [10] | [19] | [11] | [12] | [13] | [16] | [17] | [18]

C[N+]1(C)CCCC(OC(=O)C(O)(c2ccccc2)c2ccccc2)C1 (stereo unspecified)
inactive: [1] | [2] | [3] | [4] | [5] | [6] | [7] | [8] | [9] | [10] | [11] | [12] | [13] | [14] | [15] | [16] | [17] | [18]

CN1CC(=O)NC1=N
inactive: [1] | [2] | [3] | [4] | [5] | [6] | [7] | [8] | [9] | [10] | [11] | [12] | [13] | [15] | [16] | [17] | [18]

CNCc1ccccc1
inactive: [1] | [2] | [3] | [4] | [5] | [6] | [7] | [8] | [9] | [10] | [11] | [12] | [13] | [14] | [15] | [16] | [17] | [18]

Cc1cc(O)cc(C)c1Cl
inactive: [1] | [2] | [3] | [4] | [5] | [6] | [7] | [8] | [9] | [10] | [11] | [12] | [13] | [14] | [16] | [17] | [18]

NS(=O)(=O)c1cc(C2(O)NC(=O)c3ccccc32)ccc1Cl (stereo unspecified)
inactive: [1] | [2] | [3] | [4] | [5] | [6] | [7] | [8] | [9] | [10] | [11] | [12] | [13] | [15] | [16] | [17] | [18]

Reference: PubChem BioAssay (NCATS)
